Compounds with a hit are over-represented: about 4% of the library has one in this group of screens.
GDH-TPI counter-1: GDH-TPI coupled enzyme inhibition counter-screen; GDH-TPI coupled enzyme counterscreen, NADH absorbance; inhibition, % at 4.8 µM; hit rate 1.2% among 360,000; in the data active = inhibition above about 30%;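 also: 0% = DMSO wells and 100% = wells lacking the enzyme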
Rv3671c protease: inhibits the M. tuberculosis serine protease Rv3671c | P9WHR9 | inhibition, % at 5.96 µM | hit rate 0.048% among 320,000 | AID 2606; in the data active = inhibition above about 38%;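 also: extracellular domain of Rv3671c used as enzyme; 0% = enzyme with DMSO and 100% = no enzyme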
RecA splice inh: inhibitors of M. tuberculosis RecA intein splicing; P9WHJ3; cell-free RecA intein splicing, fluorescence; inhibition, % (no concentration beside the values); hit rate 0.75% among 290,000; AID 2221; in the data active = inhibition above about 30%;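 also: 0% = vehicle wells and 100% = reference inhibitor control wells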
Target sequence (P9WHJ3 whole entry, looked up, canonical isoform): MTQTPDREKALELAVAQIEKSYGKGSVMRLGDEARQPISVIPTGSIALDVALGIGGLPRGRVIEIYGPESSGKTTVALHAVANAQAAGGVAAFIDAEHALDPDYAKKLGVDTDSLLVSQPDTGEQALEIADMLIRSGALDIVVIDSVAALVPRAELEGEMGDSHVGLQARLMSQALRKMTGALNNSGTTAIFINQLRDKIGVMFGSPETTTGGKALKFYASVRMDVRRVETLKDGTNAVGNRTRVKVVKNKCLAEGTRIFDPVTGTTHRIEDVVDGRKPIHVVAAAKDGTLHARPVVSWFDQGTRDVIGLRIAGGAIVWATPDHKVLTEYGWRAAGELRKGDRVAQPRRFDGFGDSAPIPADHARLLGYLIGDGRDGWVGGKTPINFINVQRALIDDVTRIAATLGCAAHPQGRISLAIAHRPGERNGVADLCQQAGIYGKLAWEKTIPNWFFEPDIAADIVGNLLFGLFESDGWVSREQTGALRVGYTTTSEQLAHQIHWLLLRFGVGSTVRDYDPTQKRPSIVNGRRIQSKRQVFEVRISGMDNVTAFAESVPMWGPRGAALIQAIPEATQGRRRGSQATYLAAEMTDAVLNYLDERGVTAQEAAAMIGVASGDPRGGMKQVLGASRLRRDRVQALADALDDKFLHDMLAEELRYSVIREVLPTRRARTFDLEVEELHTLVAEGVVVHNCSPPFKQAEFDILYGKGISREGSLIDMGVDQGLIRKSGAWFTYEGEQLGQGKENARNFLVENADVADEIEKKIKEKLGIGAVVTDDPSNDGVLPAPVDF
Mtb FBA inh: inhibitors of M. tuberculosis fructose-bisphosphate aldolase; P9WQA3; purified M. tuberculosis FBA, fluorescence read-out; inhibition, % at 1 µM; hit rate 2.3% among 360,000; AID 588726;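 also: 0% = vehicle and 100% = reference inhibitor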
Mtb betalactam: beta-lactam sensitization of Mtb H37Rv; M. tuberculosis H37Rv growth with meropenem, percent inhibition; inhibition, % at 25 µM; hit rate 0.27% among 330,000; call rule not given here;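 also: growth measured after seven days incubation then overnight dye step; 0% = bacteria only wells and 100% = bacteria with antibiotic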
UGM FP inh: inhibitors of M. tuberculosis UDP-galactopyranose mutase | P9WIQ1 | purified UGM, fluorescence polarization probe displacement | inhibition, % at 10 µM | hit rate 0.06% among 320,000 | AID 504406; in the data active = inhibition above about 10%, passing the limit was not always enough
Mtb FBA confirm: Mtb FBA inhibition, confirmed; inhibition, % at 1 µM; hit rate 78% among 5,600; shares compounds with Mtb FBA inh; purified M. tuberculosis FBA, fluorescence read-out;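 also: 0% = vehicle wells and 100% = reference inhibitor wells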
GDH-TPI counter-2: counter-screen for M. tuberculosis FBA inhibitors: GDH-TPI coupled enzyme inhibition; shares compounds with Mtb FBA inh; GDH-TPI coupled enzyme counterscreen, fluorescence; inhibition, % at 1 µM; hit rate 81% among 5,600; in the data active = inhibition above about 10%
An asterisk follows results filed as active; . = no result given; + = active, no number. Rule as the data show it, unless noted: active = inhibition above about 27%; inactive = the rest.

SMILES | GDH-TPI counter-1 | Rv3671c protease | RecA splice inh | Mtb FBA inh | Mtb betalactam | UGM FP inh | Mtb FBA confirm | GDH-TPI counter-2
CC(C)Cn1c(/C=C/c2ccccc2)nc2ccccc21 | 39* | -8 | -2 | 78* | 62 | 2 | 92* | 67*
CCOc1ccc(C(=O)NC2CC(=O)N(c3ccc4c(c3)OCCO4)C2)cc1 (stereo not given) | 5 | -2 | 4 | -1 | -4 | -3 | . | .
CCOC(=O)c1ccc(S(=O)(=O)N2CCN(C(=O)c3ccccn3)CC2)cc1 | 0 | -7 | . | 2 | 0 | -1 | . | .
CCOc1c(OC)ccc2c3c(c(=O)oc12)CCCC3 | 9 | -7 | 0 | 19 | . | 1 | . | .
CC(C)(C)NC(=O)CN(C(=O)CNS(=O)(=O)c1ccc(Cl)cc1)c1ccc2c(c1)OCCO2 | -1 | -8 | 0 | 6 | 1 | -2 | . | .
Cc1cccc(C(=O)Nc2ccc3c(c2)C(=O)NC3=O)c1 | 17 | -7 | -2 | 45* | 3 | -1 | 0 | 2
CC(=O)NC(c1ccccc1)c1nc(-c2cccc(CO)c2)cs1 (stereo not given) | 0 | . | . | -3 | . | . | . | .
COc1ccc(-c2cn3cccnc3n2)cc1NC(=O)C1CCCC1 | 23 | -5 | 3 | 16 | . | 2 | . | .
O=c1[nH]c2cc3c(cc2cc1CN(Cc1cccs1)Cc1nnnn1Cc1ccco1)OCCO3 | 24 | -24 | -16 | 35* | -5 | 1 | 84* | 78*
Cc1oc2cc3oc(=O)c(CCC(=O)NCc4ccccn4)c(C)c3cc2c1C | 18 | -7 | -2 | 7 | -4 | 5 | . | .
Cc1ccc(/C=N/N=C2/NC(=O)C(CC(=O)Nc3ccccc3)S2)o1 (stereo not given) | 30 | 4 | 0 | -1 | 2 | -3 | . | .
COc1cc2[nH]c(-c3ccc(C)cc3)cc(=O)c2cc1OC | 25 | -13 | 1 | 58* | 13 | 2 | + | +
O=c1[nH]c2cc3c(cc2cc1CN(Cc1cccnc1)Cc1nnnn1Cc1ccco1)OCCO3 | 18 | -12 | 2 | 34* | 18 | 2 | -2 | 0
COc1c(C)oc2cc(O)ccc2c1=O | 11 | -8 | -5 | 87* | -12 | 1 | 58* | 40*
Cc1nc2scc(C)n2c(=O)c1S(=O)(=O)NCc1ccccc1Cl | 11 | -5 | -1 | 34* | -3 | -4 | 180* | 132*
CC1(C)Oc2ccc3ccc(=O)oc3c2/C(=C/O)C1=O | 20 | 6 | 0 | 44* | 1 | 8 | 153* | 119*
CCC(C)NC(=O)c1cnn2c(C)c3c(nc12)CCCC3 (stereo not given) | 15 | 8 | -1 | 46* | 14 | 0 | + | +
CC1CCN(C(=O)COC(=O)c2c[nH]c3ccccc23)CC1 | -12 | . | . | -1 | . | . | . | .
CCc1ccc(-c2nc(SCC(=O)c3c(N)n(C)c(=O)n(C)c3=O)n[nH]2)cc1 | 3 | -2 | . | 29* | -9 | 1 | 69* | 56*
CCOC(=O)C1CCN(C(=O)Nc2ccc3nc(C)c(C)nc3c2)CC1 | 11 | 3 | 0 | 78* | -6 | 1 | 115* | 77*
C=CCn1nc(C(=O)N2CCOCC2)cc1-c1sc(NC(=O)c2ccccc2)nc1C | 7 | . | . | -3 | . | . | . | .
CCCC(C(=O)NC(C)(C)C)N(CC1CCCO1)C(=O)CNS(=O)(=O)c1ccc(F)cc1 (stereo not given) | -4 | -1 | 2 | 0 | -4 | -4 | . | .
CN1C(=O)c2ccc(NC(=O)CSc3ccccc3)cc2C1=O | 5 | -7 | 2 | -1 | -1 | 0 | . | .
COc1ccc(S(=O)(=O)N2CCCCC2)cc1NC(=O)c1ccc(N2CCCC2=O)cc1 | 5 | -3 | . | -2 | -1 | 1 | . | .
O=C(NCC(c1ccco1)N1CCc2ccccc2C1)C(=O)Nc1ccccc1F (stereo not given) | -3 | -1 | 9 | -3 | 2 | 0 | . | .
SMILES | GDH-TPI counter-1 | Rv3671c protease | RecA splice inh | Mtb FBA inh | Mtb betalactam | UGM FP inh | Mtb FBA confirm | GDH-TPI counter-2
COc1cc(NC(=O)CCC(=O)Nc2ccc3nc(N4CCOCC4)cc(C)c3c2)cc(OC)c1OC | 24 | -7 | . | 106* | -1 | 2 | 40* | 30*
N#CC1=C(N)Oc2n[nH]c(-c3cccnc3)c2C1c1ccc([N+](=O)[O-])o1 (stereo not given) | 1 | 0 | 29 | -6 | 100 | 0 | . | .
COc1ccc(CC(=O)Nc2ccc(-c3cn4ccccc4n3)cc2)cc1 | 4 | 1 | 0 | 66* | -1 | 0 | + | +
CCOCCCn1cnc2c3cc(F)ccc3n(C)c2c1=O | 9 | 4 | -1 | 31* | 2 | -1 | 163* | 133*
COc1ccc(CNC(=O)CCCC2=NS(=O)(=O)c3ccccc3N2)cc1 | 4 | -1 | -1 | 102* | 10 | 1 | 132* | 139*
COc1ccc2c(c1OC)C(=O)OC2CC(=O)c1ccc(O)cc1 (stereo not given) | 20 | 3 | -2 | -6 | -8 | -3 | . | .
CCOC(=O)[C@H](C)N1[C@H](C)[C@H](c2ccccc2)Oc2ccc(Cl)cc2S1(=O)=O | 8 | . | . | -2 | . | . | . | .
Nc1nc2n(n1)C(c1cccs1)CC(c1ccc(F)cc1)N2 (stereo not given) | 0 | -5 | -1 | 13 | 7 | 0 | . | .
CCC1(CCC(C)C)SC(N)=NC1=O (stereo not given) | 17 | . | . | 3 | . | . | . | .
Nc1ccccc1C(=O)NCCCN1CCOCC1 | 9 | -5 | -1 | 67* | 2 | 2 | 76* | 76*
C[C@@H]1CN([C@H](C)CO)C(=O)Cc2cc(NC(=O)Cn3cnnn3)ccc2O[C@@H]1CN(C)Cc1ccc(Cl)c(Cl)c1 | 14 | 2 | . | 2 | 5 | 4 | . | .
COc1cccc(CNC(=O)C2CCN(S(=O)(=O)c3ccc(-n4cnnn4)cc3)CC2)c1 | 0 | -10 | 1 | 0 | -4 | 2 | . | .
O=C(NCc1cccnc1)c1cc(C2CCCCN2C(=O)c2ccccc2)on1 (stereo not given) | 5 | . | . | -2 | . | . | . | .
O=C(Nc1cc(-c2nc3ncccc3o2)ccc1Cl)c1ccc([N+](=O)[O-])o1 | 14 | -8 | -2 | 3 | 1 | 5 | . | .
COC(=O)c1cc(NC(=O)CN(C)Cc2ccccc2)cc(C(=O)OC)c1 | 14 | -6 | 2 | 35* | -1 | -1 | 26 | 22*
COc1ccc(Cl)cc1C(=O)NNC(=O)c1nn(C)c(=O)c2ccccc12 | 8 | 7 | . | 1 | 32 | 1 | . | .
COc1ccc(S(=O)Cc2ccc(C(=O)NCc3cccc(OC)c3)o2)cc1 (stereo not given) | -4 | -3 | 4 | 29* | -4 | -2 | 58* | 42*
COC(=O)C1(C)Nc2ccccc2C(=O)N1c1ccccc1C (stereo not given) | 16 | 2 | 1 | 52* | -2 | 0 | 102* | 71*
Cc1ccc(S(=O)(=O)N(CC(=O)NCc2ccccc2Cl)C(=O)N2CCN(C)CC2)cc1 | 2 | 6 | 0 | 3 | -6 | -1 | . | .
COCCCNC(=O)CCc1c(C)nc2c(c(C)nn2-c2ccccc2)c1C | 4 | . | -1 | 41* | 0 | 1 | 52* | 44*
Cc1ccc2nc(-c3cc(N)cc(N)c3)oc2c1 | 8 | 17 | -4 | 4 | 94 | -1 | . | .
CC(C(=O)Nc1ccc2[nH]c(=O)[nH]c2c1)N1CCN(Cc2ccc3c(c2)OCO3)CC1 (stereo not given) | -1 | 2 | . | -5 | -6 | -2 | . | .
CCC1Cc2c(nc(N)c3c(N)nc(N4CCOCC4)c(C#N)c23)O1 (stereo not given) | 20 | -3 | -23 | 37* | 5 | 0 | 147* | 122*
